Hits are enriched below; roughly 11% of the tested compounds scored in any of these assays.
L3MBTL1 block: qHTS Assay for the Inhibitors of L3MBTL1 | AlphaScreen L3MBTL1–H3K9me1 peptide binding | 230,000 tested, 0.66% active | AID 485360, 2010 | Potency, µM (series often up to 57.1 µM), for the others: at the top dose activity, negative = inhibition, hits mostly inhibitors; also: potency is read from the fitted curve at half-maximal effect; % is scaled to controls: 0 for no effect and ±100 for the full control effect; nearly all actives have a fitted effect of over 60% in size
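Displacement of a biotinylated histone H3(1-15) peptide monomethylated at Lys9 (75 nM) from L3MBTL1 (50 nM) was measured by AlphaScreen after a 30 min room-temperature compound incubation; cefsulodin titration served as intraplate control.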
G9a block: qHTS Assay for Inhibitors of Histone Lysine Methyltransferase G9a; Histone-lysine N-methyltransferase EHMT2 (Homo sapiens), Q96KQ7; Potency, µM (top dose mostly 102 µM), for inactives: at the top dose activity, negative = inhibition, actives largely listed as inhibitors; G9a H3K9 monomethylation, AlphaScreen, 2 h; 350,000 tested, 8.8% active; also: potency is read from the fitted curve at half-maximal effect; % is scaled to controls: 0 for no effect and ±100 for the full control effect; nearly all actives have a fitted effect of over 75% in size
Target sequence (Q96KQ7 913-1193 limits assumed): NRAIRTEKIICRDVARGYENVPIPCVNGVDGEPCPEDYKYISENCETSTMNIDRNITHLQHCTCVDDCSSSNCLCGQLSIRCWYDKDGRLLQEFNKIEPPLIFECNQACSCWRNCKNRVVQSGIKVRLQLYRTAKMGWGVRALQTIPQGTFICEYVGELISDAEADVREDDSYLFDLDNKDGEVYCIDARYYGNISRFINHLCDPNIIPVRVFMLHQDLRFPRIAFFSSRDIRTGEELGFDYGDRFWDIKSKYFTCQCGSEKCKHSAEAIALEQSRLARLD
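Signal arises when biotinylated H3K9 peptide, once monomethylated, bridges streptavidin donor and antibody-captured acceptor beads. Enzyme at 20 nM was preincubated 15 min with test compounds; peptide 500 nM and SAM 20 uM then reacted for 2 h.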
PI5P4Ka inh: qHTS for Inhibitors of phosphatidylinositol 5-phosphate 4-kinase (PI5P4K). AID 652105, 2013. PI5P4Kalpha enzyme, ADP-Glo luminescence, 60 min; active compounds read low. max response, %. Phosphatidylinositol 5-phosphate 4-kinase type-2 alpha (Homo sapiens), P48426. 330,000 tested, 1.2% active; active = max response of -50% or lower; inconclusive = between -30% and -50%; inactive = -30% or higher; also: value at the top dose of about 77 µM; % is scaled to controls: 0 for no effect and ±100 for the full control effect
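ADP-Glo luminescence end-point read after a 60 min room-temperature kinase reaction of PI5P4Kalpha plus substrate, initiated with ATP at 5 microM final. Buffer: 0.038 M HEPES pH 7.4, EGTA, 0.1% CHAPS, 5% DMSO.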
HP1b chromo inh: HTS for Inhibitors of HP1-beta Chromodomain Interactions with Methylated Histone Tails. Chromobox protein homolog 1 (Homo sapiens), P83916. Potency, µM (top dose mostly 114 µM), for the others: top-dose activity change, negative = inhibition, usual class: inhibitors. 390,000 tested, 0.56% active. AlphaScreen HP1-beta / biotin-H3K9me3 peptide binding. AID 540317, 2011; also: potency is read from the fitted curve at half-maximal effect; nearly all actives have a fitted effect of over 70% in size
Target sequence (P83916 whole entry, looked up): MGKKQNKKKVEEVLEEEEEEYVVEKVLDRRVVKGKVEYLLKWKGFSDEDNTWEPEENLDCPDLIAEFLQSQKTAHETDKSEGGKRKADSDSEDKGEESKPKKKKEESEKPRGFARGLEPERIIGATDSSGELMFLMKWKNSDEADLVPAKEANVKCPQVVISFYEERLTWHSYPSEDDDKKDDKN
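HP1-beta protein (50 nM final) preincubated 30 min at room temperature with biotinylated H3(1-18)K9me3 peptide (50 nM) in PBS pH 7.4, 0.01% Tween-20, then compound added for 30 min. AlphaScreen streptavidin donor/nickel chelate acceptor beads (10 ug/mL final), 30 min dark, luminescence read.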
BAZ2B block: qHTS Assay for Inhibitors of BAZ2B; Potency, µM (highest dose often 114 µM), inactives show top-dose activity change, negative = inhibition, most hits filed as inhibitors; 360,000 tested, 4.4% active; AlphaScreen BAZ2B-H3K14Ac peptide displacement; AID 504333, 2011; also: potency is read from the fitted curve at half-maximal effect; % is scaled to controls: 0 for no effect and ±100 for the full control effect; nearly all actives have a fitted effect of over 60% in size
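Inhibition is scored as reduced AlphaScreen emission. The BAZ2B/b-H3(5-23)K14Ac complex (50 nM each) in PBS pH 7.4, 0.01% Tween-20 meets compound (up to 110 uM) for 30 min at RT before bead addition.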
JMJD2A Tudor: qHTS Assay for Inhibitors of JMJD2A-Tudor Domain; Lysine-specific demethylase 4A (Homo sapiens), O75164; 390,000 tested, 4.4% active; AlphaScreen JMJD2A-Tudor / H3K4me3 peptide binding; Potency, µM (highest dose often 114 µM), without a hit: top-dose activity change, negative = inhibition, hits mostly inhibitors; AID 504339, 2011; also: potency is read from the fitted curve at half-maximal effect; % is scaled to controls: 0 for no effect and ±100 for the full control effect; nearly all actives have a fitted effect of over 50% in size
The depositor's hits bear a star; ? = inconclusive; . = no result given; [ ] = remark or other dose. Unless noted, calls follow the shape of the dose curve; as a rule, active = well fitted inhibition curve with a large enough effect; inconclusive = small, poorly fitted or top-dose-only effect; inactive = no such curve, though single readings can be large or run the other way.

SMILES | L3MBTL1 block | G9a block | PI5P4Ka inh | HP1b chromo inh | BAZ2B block | JMJD2A Tudor
Cc1cccc(NC(=O)CN2C(=O)N/C(=C/c3ccc(C)o3)C2=O)c1 | -4% | 35µM* | -51* | -25% | 4% | 79µM*
COc1ccc(OCc2nn3c(Cn4cnc5ccccc54)nnc3s2)cc1 | -5% | 5.6µM* | . | ? | 4% | -33%
O=C1c2cccnc2C(=O)N1Cc1ccc(S(=O)(=O)NCc2ccco2)s1 | . | 3% | -5 | 33% | 79µM* | -35%
COc1cccc(Cn2c(=O)cnc3cnc(OC)nc32)c1 | . | 9%[0.501 µM] | . | . | . | .
CCNC(=O)Cc1ccc(S(=O)(=O)N2CCOCC2)s1 | -2% | -15%[59 µM] | -12 | 39% | 2% | -21%
O=C(COC(=O)CNC(=O)c1ccc(Cl)cc1Cl)NC(=O)NCc1ccccc1 | -1% | 56µM* | 6 | 42% | 2% | 0%
COC(=O)c1c(NC(=O)COc2ccc(Cl)cc2C)sc2c1CCCCC2 | . | 7.9µM* | . | -17% | -10% | -9%
Cc1nn(C)c2c1c(C(F)(F)F)cc(=O)n2CC(=O)N1CCC(C)CC1 | . | 4%[59 µM] | . | 1% | -13% | -12%
NC(=O)C1CCCN(C(=O)c2ccc(Cl)cc2)C1 (stereo not given) | -13% | 3%[12.7 µM] | . | 17% | -1% | -18%
CC(=O)c1ccc2noc(-c3ccc(C)cc3)c2c1 | 53% | 28% | -2 | 105% | 39% | 7%
COC(=O)c1c(NC(C)=O)sc2c1CCCC2 | 1% | -26%[59 µM] | -3 | 33% | -12% | 3%
CCc1cccc(NC(=O)C2Cc3ccccc3N2C(=O)c2ccccc2)c1 (stereo not given) | . | 49%[59 µM] | . | 29% | 3% | -16%
Cc1cccc(NNC(=S)Nc2c(C)cccc2C)c1 | . | 45µM* | 2 | -6%[57 µM] | 14µM* | 14µM*
COc1ccc(C2=Nn3c(nnc3-c3ccccc3OC)SC2)cc1OC | 1% | 24% | -2 | 10% | -4% | -10%
c1ccc(C2CCC(N3CCN(c4ccccc4)CC3)CC2)cc1 (stereo not given) | 1% | 56µM* | 0 | 2% | ? | ?
CN1CCc2ccc3c4c2[C@]1(C)Cc1cccc(c1-4)OCO3 | . | . | . | . | . | -34%
CC(=O)NCCNc1ncncc1-c1ccccc1CN(C)C | . | -1%[0.501 µM] | . | . | . | .
C/C(=N\NC(=S)Nc1ccc(C(C)C)cc1)c1ccc2c(c1)OCO2 | -11% | ? | 2 | -20% | ? | -29%
CC(C)(C)C(=O)NC(=S)Nc1cccc(C(=O)O)c1 | -3% | 0%[0.501 µM] | 5 | 39% | -7% | -12%
Cc1cc(NC(=O)CCCn2c(C)c3cnn(-c4ccccc4)c(=O)c3c2C)ccc1Br | . | -37%[59 µM] | . | -4% | ? | ?
CCOC(=O)c1sc(NC(=O)c2cc(-c3ccc(C)cc3)nc3ccccc23)c(C#N)c1C | -2% | 5.6µM* | -24 | ? | 0% | 79µM*
Brc1ccc(CN2CCN(c3ccccc3)CC2)o1 | -1% | ? | -3 | ? | 56µM* | 3.2µM*
Cc1nc2[nH]c(=S)[nH]c2c(=O)[nH]1 | . | . | -21 | -9% | . | 20µM*
Cc1ccc(Nc2nnc(SCC(=O)N(C)C3CCS(=O)(=O)C3)s2)cc1 (stereo not given) | 1% | ? | 3 | 18% | -3% | -14%
O=[N+]([O-])c1ccccc1/C=C/c1ccc2ccccc2n1 | -14% | . | -2 | -12% | ? | 40µM*
SMILES | L3MBTL1 block | G9a block | PI5P4Ka inh | HP1b chromo inh | BAZ2B block | JMJD2A Tudor
O=C(c1ccccc1Cl)n1nc(-c2cccnc2)nc1NCc1ccc(F)cc1 | . | -3%[59 µM] | . | 49% | -21% | -16%
Cc1sc2nc(CSC(C)C(=O)Nc3ccc(Cl)cn3)[nH]c(=O)c2c1C (stereo not given) | 2% | -8%[12.7 µM] | -20 | 34% | 5% | -23%
COc1ccc(C(=O)N(Cc2cccs2)Cc2cccs2)c(O)c1 | . | . | . | . | . | -28%
Cc1ccc(CNC(=O)c2c[nH]c3ccc(S(=O)(=O)Nc4ccc(C(C)C)cc4)cc3c2=O)cc1 | . | -1%[59 µM] | . | 2% | -19% | -26%
CN(C)c1ccc(C(=O)N/N=C/c2ccccn2)cc1 | . | 7.9µM* | 4 | 41% | 6% | -24%
COC(=O)Cn1c(=O)c2cccn2c2cccnc21 | . | -25%[59 µM] | . | 18% | -3% | -9%
CCOc1ccc(NC(=S)C(C#N)=C2N(C)c3ccccc3N2C)cc1 | . | 32µM* | -3 | 24% | -31% | 0%
CCCN1C=CC(=C/C=C(\C#N)C(=O)OCC)C=C1 | -6% | ? | . | . | 50µM* | .
Nc1ccc(N=Nc2ccccc2)cc1[N+](=O)[O-] | . | . | 9 | ? | . | ?
CCCCN(CCCNC(=O)c1cc(Nc2ccc(OC)cc2)nc2ccccc12)Cc1ccccc1 | . | 4%[59 µM] | . | 6% | . | -18%
Cc1ccccc1N1CCN(Cc2ccc(Br)o2)CC1 | 10% | 10µM* | -1 | ? | 56µM* | 1µM*

Assay outcomes from PubChem BioAssay.
